Values joined by “and” are separate entries in the source; they are usually repeats but may differ in a detail not shown here. Identical values can stand only once. Among all 300,000 compounds or so, about 4,000 (1.3%) were called active. This is one part of a sample in which actives are shown more often than they occur. A number with no mark means an inactive call.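 Rule for the calls: active = mean replicate score, as percent of positive control median, at least 50; inconclusive = mean below 50 but one replicate at or above 50; inactive = mean and every replicate below 50.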
experiment: S. pyogenes SKKanGAS growth inhibitors in kanamycin, primary screen, streptokinase expression inhibitor project, SKKanGAS strain, BacTiter-Glo luminescence (AID 1662); conditions: 6 h, at 7.5 µM, stronger effect = higher value;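 note: strain carries kanamycin resistance gene driven by streptokinase promoter and grows in 40 µg/ml kanamycin; loss of luminescence reflects streptokinase promoter inhibition or plain growth inhibition; 0% = median of DMSO wells and 100% = positive control at its reference dose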

Row | SMILES | inhibition
1 | NC1=NC(=O)C(Cc2cccc(Cl)c2Cl)S1 (centres undefined) | -7.45%
2 | CC(C)Oc1ccc(S(=O)(=O)N2CCOCC2)cc1NC(=O)C1CSC2(C)CCC(=O)N12 (centres undefined) | 12%
3 | COc1ccc(-c2n[nH]c(C)c2-c2ccccc2OC)c(O)c1 | 1.39%
4 | CCc1ccc2c(c1)C1(NN=C(c3ccccc3)S1)C(=O)N2 (centres undefined) | 96.7% (active)
5 | CN(C)S(=O)(=O)c1cccc(-c2nn(-c3ccccc3)cc2/C=C2\SC(=S)N(CC(=O)O)C2=O)c1 | 25.2%
6 | COc1ccc(-c2cc(-c3ccc(N)cc3)nc(N)c2C#N)cc1OC | 9.35%
7 | CC1CN(C(=S)Nc2ccccc2F)CC(C)O1 (centres undefined) | -2.73%
8 | O=C(Nc1ccccc1)N1CCN(C(=O)Nc2ccccc2)CC1 | 3.57%
9 | CCCc1ccc(OCC(=O)NNC(=S)NC(=O)c2ccco2)cc1 | 113% (active)
10 | CC(C)(C)C(=O)NNC(=O)c1ccc(Oc2cc(Cl)cc(Cl)c2)o1 | 0.127%
11 | CN(Cc1ccccc1)C(=O)c1ccc(NC2=NC3CS(=O)(=O)CC3S2)cc1 (centres undefined) | -1.29%
12 | CCOc1cc(-c2cc(-c3ccc(OC)cc3)nc(N)c2C#N)ccc1O | 30.5%
13 | CCOC(=O)N1CCN(S(=O)(=O)c2ccc(OC)cc2)CC1 | -0.833%
14 | COc1ccc(CCNC2=CC(=O)CC(C)(C)C2)cc1 | -6.22%
15 | CCOc1ccc2[nH]c(=O)c(CN(CCCO)S(=O)(=O)c3ccc(F)cc3)cc2c1 | 0.803%
16 | O=C(O)/C=C/c1cn(Cc2ccccc2)nc1-c1cccs1 | 8.13%
17 | O=[N+]([O-])/C=C/c1ccc2c(ccn2Cc2ccccc2)c1 | 81% (active)
18 | Cc1c(Cl)c([N+](=O)[O-])nn1Cc1ccc(C(=O)N/N=C\c2cc(Cl)ccc2O)o1 | 96.5% (active)
19 | COc1ccc(C(=O)NC(=S)NNC(=O)CCc2ccccc2)cc1 | 9.14%
20 | CC(=O)CCC(=O)c1ccc2ccccc2c1 | 3.19%
21 | CCc1nn(CCCN2CCN(c3cccc(Cl)c3)CC2)c(=O)n1CCOc1ccccc1 | -2.67% and -3.29%
22 | CS(=O)(=O)c1ccc(-c2nnn(CC(=O)Nc3ccc4c(c3)OCCO4)n2)cc1 | -16.5%
23 | COc1ccc(C(CNC(=O)c2cccc(S(=O)(=O)Nc3ccccc3Cl)c2)N2CCOCC2)cc1 (centres undefined) | 67.6% (active)

Row | SMILES | inhibition
24 | CNC(=O)c1[nH]cnc1C(=O)N[C@@H](CC(C)C)C(=O)OC(C)(C)C | -5.44%
25 | CO/N=C/CC(=O)c1ccc(OC)cc1 | -3.09%
26 | CCCn1c(=N)n(CC(=O)c2ccc(Cl)c(Cl)c2)c2ccccc21 | 2.77%
27 | O=C(NCCS(=O)(=O)N1CCN(c2ccccc2)CC1)c1ccco1 | -0.162%
28 | Cc1cc(C)c2nc(-c3cccnc3)cc(C(=O)Nc3ccc(S(=O)(=O)Nc4onc(C)c4C)cc3)c2c1 | 64.7% (active)
29 | O=C(NNc1ccccc1Cl)C(O)(c1cccc(C(F)(F)F)c1)c1cccc(C(F)(F)F)c1 | 98.2% (active)
30 | CN(C)CCNC(=O)c1[nH]nc2c1CCc1ccccc1-2 | -5.17%
31 | CC(=O)N[C@H]1[C@H]([C@H](O)[C@H](O)CO)OC(C(=O)O)=C[C@@H]1O | -0.96%
32 | COc1ccc(N=Nc2ccc(O)c(P(=O)(c3ccccc3)c3ccccc3)c2)cc1 | 41.2%
33 | CSCCC(NC(=O)COc1ccccc1)C(=O)OCC(=O)c1cc2ccccc2o1 (centres undefined) | -0.0582%
34 | COC(=O)C1[C@H]2SC(C)(C)C(C(=O)OC)N2C(=O)N1Cc1nc2ccccc2s1 (some centres undefined) | 6.63%
35 | CCCCCC(O)c1cccc(OCc2ccc3ccccc3n2)c1 (centres undefined) | 15.6%
36 | COc1ccc(/C=N/NC(=O)C2CC2)c(OC)c1OC | 14.5%
37 | C/C(=N\NC(=O)OC(C)(C)C)c1ccc[nH]1 | -6.42%
38 | Clc1nc(NC2CCCC2)nc(N2CCOCC2)n1 | 3.5%
39 | CCN(CC)S(=O)(=O)c1ccc(N2CCOCC2)c(NC(=O)C2CSC3(C)CCC(=O)N23)c1 (centres undefined) | 52.3% (active)
40 | COc1ccc(CCNC(=O)C(=O)Nc2ccc3nc4n(c(=O)c3c2)CCCCC4)cc1OC | 58.4% (active)
41 | FC(F)(F)c1cc(-c2ccco2)nc(NCc2ccc(Cl)cc2)n1 | 65.4% (active)
42 | NC(=O)NC(=O)CSc1nc2cc([N+](=O)[O-])ccc2n1-c1cccc(C(F)(F)F)c1 | 97.7% (active)
43 | CCc1ccc(NC(=O)CN2C(=O)COc3ccc(S(=O)(=O)N4CCCC4)cc32)cc1 | 2.1%
44 | NC(=O)c1nsc(C(=O)N(CC(=O)NCc2ccc(F)cc2)Cc2ccco2)c1N | 0.443%
45 | CC1Cn2c(nnc2-c2cccs2)S1 (centres undefined) | -5.31%
46 | O=C(CSc1nc(O)c(Cc2ccccc2)c(=O)[nH]1)Nc1nc2c(s1)CCCC2 | 28.8%

Row | SMILES | inhibition
47 | COc1ccccc1Oc1nc(-c2cccnc2)nc2ccccc12 | 5.74%
48 | CC1CN(S(=O)(=O)c2cccc(C(F)(F)F)c2)CN1C(=O)N1CCOCC1 (centres undefined) | 0.316%
49 | N#Cc1ccc(OCc2nnc(-c3ccc([N+](=O)[O-])cc3)o2)cc1 | 4.26%
50 | Cn1ccc(=Nc2ccc(NC(=O)c3ccc(N=c4ccn(C)c5ccc([N+](=O)[O-])cc45)cc3)cc2)cc1 | 75.8% (active)
51 | NC(=O)C1CC(=O)N(c2ccc(OCC(=O)NCc3ccccc3)cc2)C1 (centres undefined) | 1.49%
52 | CC(C)(C)Nc1nc(-c2ccccn2)nc2ccccc12 | 87.4% (active)
53 | COc1ccc(-c2nn(-c3ccccc3)cc2/C=C2/SC(=S)N(CCCC(=O)O)C2=O)c(C)c1 | 46.2%
54 | NC(N)=N/N=C/c1ccc(OCc2ccc(Cl)cc2Cl)cc1 | 50.8% (active)
55 | Cc1[nH]n(-c2ccc(Cl)cc2)c(=O)c1/C=N/n1c(C)nc2ccccc2c1=O | 69.1% (active)
56 | CCCCCCn1cc(C(=O)O)c(=O)c2cc(F)c(N3CCCCC3)cc21 | 10%
57 | COc1ccccc1CNS(=O)(=O)c1cc2c3c(c1)CCC(=O)N3CCC2 | -8.56%
58 | O=[N+]([O-])c1cc(S(=O)(=O)Nc2cccc(Cl)c2)ccc1N=Nc1c(O)[nH]c2ccccc12 | 59.8% (active)
59 | COc1ccc(Cl)cc1NC(=O)CN(C)Cc1ccc(OC)c(OC)c1 | 19.7%
60 | CC1Cc2cc(/C(O)=C3\C(=O)C(=O)N(Cc4cccnc4)C3c3ccccc3F)ccc2O1 (centres undefined) | 12.9%
61 | CCOC(=O)c1c(-c2ccccc2)oc2cc(Br)c(O)c(C=O)c12 | 56.9% (active)
62 | Cc1ccc(C(CNC(=O)Nc2cccc(C)c2)N2CCN(C)CC2)cc1 (centres undefined) | -5.31%
63 | Cn1ccc(NC(=O)Nc2ccc(Cl)cc2)n1 | -3.73%
64 | COc1ccc(OC)c(S(=O)(=O)Nc2cccc(-c3ccc4nncn4n3)c2)c1 | -5.29%
65 | O=C(C[n+]1ccccc1)N/N=C/c1ccc(O)cc1 | -9.65%
66 | Cc1ccc(Nc2nc(-c3ccc(O)cc3O)cs2)nc1 | 20.8%
67 | CC(=O)NC(Cc1c[nH]c2ccccc12)C(=O)O (centres undefined) | 4.27%
68 | O=C(NNC(=S)NCc1ccco1)C(c1ccccc1)c1ccccc1 | 12.9%
69 | COc1cc(-c2cc(C(=O)OCC(=O)Nc3ccc4c(c3)OCO4)c3ccccc3n2)cc(OC)c1OC | 13.9%

Row | SMILES | inhibition
70 | COCC1CCN(C(=O)CCc2nnc(C3(c4ccc(Cl)cc4)CCC3)o2)C1 (centres undefined) | 49.5% (active)
71 | C=CCn1c(C23CC4CC(CC(C4)C2)C3)n[nH]c1=S | 1.54%
72 | COc1ccc(NC(=O)CN(C)C(=O)/C=C/c2cn(Cc3ccccc3)nc2-c2cccnc2)cc1 | 18.3%
73 | COc1ccc(S(=O)(=O)NCc2cccnc2)cc1NC(=O)c1ccc(C)cc1 | -12.6%
74 | CCN(CC)S(=O)(=O)c1ccc(N2CCOCC2)c(NC(=O)C2COc3ccccc3O2)c1 (centres undefined) | 2.77%
75 | Cn1nc(-c2ccccc2)c(CO)c1Sc1ccccc1 | -5.22%
76 | COc1cc(C(=O)OC(C)C(=O)NCC2CCCCC2)cc(NC(=O)c2ccco2)c1OC (centres undefined) | -4.57%
77 | Cc1nc(Cl)cc(N/N=C/c2ccccc2)n1 | -4.1%
78 | O=S(=O)(NCC1CC1)c1ccc(F)c(Cl)c1 | -1.69%
79 | CN(C)CCCNC(=S)N1CCN(c2nc(-c3ccccc3)cs2)CC1 | -0.915%
80 | O=C(N/N=C/c1cc(Br)c(O)c([N+](=O)[O-])c1)C(O)(c1ccccc1)c1ccccc1 | 4.7%
81 | CS(=O)(=O)c1ccc(Cl)c(NC(=O)Nc2ccccc2)c1 | -0.376%
82 | COc1cccc(NC(=O)CSc2nnc(Cc3ccc(OC)c(OC)c3)o2)c1 | -5.07%
83 | O=C(Nc1ccc(C(=O)N2CCCCC2)cc1)c1cccc([N+](=O)[O-])c1 | 6.65%
84 | Cc1sc2nc(SCCO)n(-c3ccccc3)c(=O)c2c1C | 7.52%
85 | COc1ccc(C2CC(c3ccc(C)cc3)Nc3ncnn32)cc1 (centres undefined) | -7.13%
86 | CC1(C)SC2C(NC(=O)COc3ccccc3)C(=O)N2C1C(=O)O (centres undefined) | 102% (active)
87 | CC1(c2ccccc2)NC(=O)N(CC(=O)Nc2cc(Cl)ccc2N2CCOCC2)C1=O (centres undefined) | -3.7%
88 | CCOCCCNC(=O)c1ccc(CS(=O)(=O)c2cccc(C(F)(F)F)c2)o1 | -1.72%
89 | COc1ccccc1NC(=O)c1cc(N2C(=O)C3C4CCC(C4)C3C2=O)ccc1Cl (centres undefined) | -15.7%

— PubChem BioAssay AID1662 (Broad Institute, 2009)
